Data as given in the supplement of paper PMC3334620.
In all, about 33,000 sequences were measured (“E-score (-0.5 to 0.5)”: median about -0.035, highest 2% from about 0.34 on). Many of the other results were omitted from the sample, so the highest values are more common in it than they were.

These sequences were tested against T1, Mot3 (UniProt P54785) (assay: PBM E-score (8-mer binding enrichment) (E-score (-0.5 to 0.5)); higher = stronger / more preferred TF binding). Conditions: protein concentration: 200 nM; construct: GST-full length.
T1 sequence: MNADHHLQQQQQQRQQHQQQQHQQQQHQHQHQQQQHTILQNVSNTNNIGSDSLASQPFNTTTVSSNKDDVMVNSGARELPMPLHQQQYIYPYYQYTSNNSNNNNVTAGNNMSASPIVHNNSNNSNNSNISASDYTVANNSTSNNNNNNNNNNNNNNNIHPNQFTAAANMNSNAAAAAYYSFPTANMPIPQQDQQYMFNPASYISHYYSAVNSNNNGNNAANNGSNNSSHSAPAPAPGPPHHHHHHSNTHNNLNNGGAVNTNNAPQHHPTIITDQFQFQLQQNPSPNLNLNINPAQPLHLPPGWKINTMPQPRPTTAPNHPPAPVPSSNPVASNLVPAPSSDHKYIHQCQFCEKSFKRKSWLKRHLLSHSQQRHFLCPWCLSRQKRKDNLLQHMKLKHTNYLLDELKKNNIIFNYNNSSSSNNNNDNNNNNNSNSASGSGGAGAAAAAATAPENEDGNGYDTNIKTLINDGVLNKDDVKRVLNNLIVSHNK
Protocol: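 Universal 'all 10-mer' protein binding microarrays (Agilent AMADID 015681) probed with GST-tagged S. cerevisiae TFs (full-length or DBD) made by in vitro transcription/translation (PURExpress), about 100-200 nM. Bound TF was detected with fluorescent anti-GST. Each ungapped 8-mer (which stands for itself and its reverse complement) is scored by the PBM enrichment score (E-score), a modified Wilcoxon-Mann-Whitney statistic from -0.5 to +0.5, computed with the Universal PBM Analysis Suite. Scale: above 0.35 generally sequence-specific binding.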

| Sequence | PBM E-score |
| --- | --- |
| AGAGAGGA | -0.246 |
| AGGCAATA | 0.472 |
| GCTATGTA | 0.341 |
| AGGTACTG | 0.258 |
| ACGGCCTA | -0.0205 |
| AGCAGGTA | 0.328 |
| ACCATCAA | -0.0603 |
| CACACGAC | 0.0741 |
| TAAAGGTA | 0.382 |
| CCTTGTAC | 0.272 |
| ACTTCTGA | -0.101 |
| AGTACCTG | 0.378 |
| CAGAGCCG | -0.157 |
| AAGCCCCT | -0.195 |
| CGTCGCAA | -0.149 |
| GGTAAACA | 0.323 |
| AGAGTGAT | 0.105 |
| CCAGTGTA | 0.0502 |
| AATACACA | 0.389 |
| CGGAACTA | -0.265 |
| GGGAACCC | -0.279 |
| ACTGCGGC | -0.227 |

| Sequence | PBM E-score |
| --- | --- |
| TAGAGAAA | -0.0644 |
| CGCGTGTA | 0.375 |
| CGATTAAG | 0.108 |
| CATTGGAG | -0.179 |
| CAATTGAA | -0.0107 |
| CACCTACA | 0.227 |
| ATTACGCC | 0.102 |
| AACACGGT | 0.353 |
| ACTTTCCG | -0.182 |
| ACAGACTG | -0.0643 |
| AACTCTAG | 0.00906 |
| GTAAGGCA | 0.464 |
| ATGAACCG | 0.0149 |
| ATGTTTAC | 0.374 |
| CTACTGGA | -0.174 |
| CCTATTAA | 0.273 |
| ACGAACCT | -0.0403 |
| TATTTAAA | 0.231 |
| ACAATACC | 0.172 |
| AAGAACTG | -0.196 |
| TGGTACAA | 0.0168 |
| AGGCATCG | 0.404 |

| Sequence | PBM E-score |
| --- | --- |
| GCAATGGA | -0.00402 |
| ATTTTTAC | 0.34 |
| GGTGACAA | -0.12 |
| AGAGGCAA | 0.409 |
| ATAAGATA | 0.0848 |
| AGGCAGAT | 0.0714 |
| GTTTCCAA | -0.12 |
| GAAGGCTA | 0.0397 |
| CTTTGGCC | 0.0624 |
| ACTAGGCG | 0.168 |
| CGCACTCC | -0.223 |
| TAATTACA | 0.372 |
| ATAGGGAA | 0.00264 |
| GGTACCTA | 0.424 |
| ACGTATCC | -0.129 |
| ACTCGCCC | -0.179 |
| CTACCTGA | 0.0134 |
| AGCGTGTA | 0.406 |
| ACACGCGT | 0.36 |
| TTAGCTAA | -0.0988 |
| GGCATGCA | 0.146 |
| ATTACACG | 0.435 |

| Sequence | PBM E-score |
| --- | --- |
| TACCTACA | 0.381 |
| CATTTACC | 0.158 |
| GACACATC | -0.0862 |
| ATTACGTG | 0.383 |
| GCAAGGCC | -0.0626 |
| CAGCCGCG | -0.0863 |
| GTGTTAAA | 0.384 |
| CCGAATTC | -0.242 |
| ACCTCGCA | -0.0135 |
| GGCATGGA | -0.0411 |
| CTTCTCAC | -0.125 |
| AATAAGTA | 0.124 |
| AGCATGTA | 0.354 |
| AGTGTGCC | 0.355 |
| GATGTTTA | 0.125 |
| CCCGGTCG | -0.273 |
| AAAGGCAG | 0.282 |
| GTCCTCCA | -0.175 |
| ACCTGAAC | 0.0861 |
| AAATTACT | 0.138 |
| GACGGTTA | -0.0411 |
| AAGGCATA | 0.321 |

| Sequence | PBM E-score |
| --- | --- |
| CATTTACG | 0.201 |
| CAGGAAAC | 0.445 |
| GACTTCCA | -0.126 |
| ATAACATC | 0.21 |
| AGGTAACC | 0.321 |
| TCCAGGAA | 0.316 |
| CTTAGAAG | -0.209 |
| ACAGCCAT | 0.172 |
| AGCAGGGA | -0.167 |
| ATGCAAAT | 0.146 |
| AACTCTCT | -0.19 |
| AAGGTTAC | 0.0496 |
| GTAGGTAA | 0.346 |
| AATATGTA | 0.277 |
| GTCCTAAA | 0.125 |
| GTGCGGTA | -0.0948 |
| ATACCTAC | 0.156 |
| CATGTAAC | 0.382 |
| AGGTAAAC | 0.302 |
| GGCAGGCC | -0.165 |
| CGTGTACA | 0.388 |
| GGGAACCA | -0.175 |
